From PubChem BioAssay (Tox21) come the findings set out here.

Where “and” joins values, the source holds several entries; their conditions need not be identical. Equal values may be shown once. Inconclusive results are not listed. The source holds several records for some structures; these can differ, active in one and inactive in another. Calls of active or inactive are those of the source. Unless noted, the call rests on the fitted dose curve; in most records, active means well fitted curve in the direction sought with a large enough effect in the repeat runs; inconclusive means weak or mixed curves; inactive means no such curve, though single readings can be large; an effect the other way counts as inactive or inconclusive.

A short description of test [1]: qHTS assay to identify small molecule antagonists of the estrogen receptor alpha (ER-alpha) signaling pathway using the BG1 cell line in the presence of 0.1 nM 17-beta-estradiol - cell viability counter screen (AID 1259241). Further: nearly all actives have a fitted effect of over 40% in size. In short, it runs like this:
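VM7Luc4E2 cells (endogenous ER-alpha, 4×ERE-luciferase), hormone-starved 5 days in charcoal-stripped FBS, were treated with compounds plus 0.1 nM 17beta-estradiol for 22 hr at 37C; viability read in same wells as CellTiter-Fluor live-cell protease fluorescence.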
For orientation: In qHTS, concentration-response curves come from the screen itself.

Test [2] in a line: qHTS assay to identify small molecule antagonists of the androgen receptor (AR) signaling pathway using the MDA cell line in the presence of 0.5 nM R1881 - cell viability counter screen (AID 1259242). Further: nearly all actives have a fitted effect of over 45% in size. The gist of the method:
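Cells seeded at 3,000/well and allowed 5 hr at 37C, 0% CO2 before compound transfer and R1881 (0.5 nM final) addition; 16 hr later, live-cell protease fluorescence indicated cytotoxicity.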

For test [3], the target named is Estrogen receptor (Homo sapiens) (UniProt P03372). The test is described as follows: qHTS assay to identify small molecule antagonists of the estrogen receptor alpha (ER-alpha) signaling pathway using the BG1 cell line in the presence of 0.1 nM 17-beta-estradiol (AID 1259244). Further: nearly all actives have a fitted effect of over 50% in size. Further: potency means the concentration at half of the fitted maximal effect. The gist of the method:
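Luciferase signal from VM7Luc4E2 ERE-reporter cells, co-dosed with test compound and 0.1 nM final 17beta-estradiol for 22 h, read with ONE-Glo.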

Test [4] can be described thus: qHTS assay to identify small molecule phospholipidosis (PLD) inducers (AID 1259344; active means well fitted curve in the direction sought with a large enough effect; an effect the other way counts as inactive or inconclusive). The gist of the method:
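Read-out is LipidTOX Red fluorescence (ex 595/em 615) imaged in HepG2 cells after 24 h compound exposure at 37 C, with Hoechst nuclear counterstain (ex 352/em 461) allowing per-cell normalisation.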

Test [5] in a line: qHTS assay to identify small molecule HDAC inhibitors (AID 1259364). Further: potency means the concentration at half of the fitted maximal effect.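 Further: wild-type HCT-116 cells with endogenous class I/II HDAC activity; nearly all actives have a fitted effect of over 45% in size.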 In short, it runs like this:
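HCT-116 wt cells, 1,500/well, overnight attach. Compounds (DMSO) 2 h, 37 °C. HDAC-Glo I/II, 30 min RT. Luminescence.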

A short description of test [6]: qHTS assay to identify small molecule HDAC inhibitors - cell viability counter screen (AID 1259365). Further: series mostly up to about 92 µM; nearly all actives have a fitted effect of over 50% in size. In short, it runs like this:
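Wild-type HCT-116 cells were seeded at 1,500 per well, incubated overnight at 37 C, then exposed to compounds in DMSO for 2hr. Viability was read by CellTiter-Glo luminescence after 30min at room temperature.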

The nature of test [7]: qHTS assay to identify small molecule antagonists of the sonic hedgehog signaling (Shh) pathway - cell viability counter screen (AID 1259367). Further: nearly all actives have a fitted effect of over 55% in size. Further: potency means the concentration at half of the fitted maximal effect. In short, it runs like this:
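Fluorescence read-out (CellTiter-Fluor, 1 hr at 37C) taken after 23 hr compound treatment of 3T3 Gli1-Luc cells stimulated with conditioned medium. Cells were seeded at 2,000 per well and pre-incubated 4 hr.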

Test [8] in a line: qHTS assay to identify small molecule agonists of the sonic hedgehog signaling (Shh) pathway (AID 1259368; calls by dose curve; further: series mostly up to about 92 µM; nearly all actives have a fitted effect of over 15% in size). In short, it runs like this:
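Following a 24 hr incubation with DMSO-dissolved compounds at 37 C, 5% CO2, Gli1-Luc NIH/3T3-derived cells received luciferase reagent for 30 min at room temperature prior to luminescence measurement.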

A short description of test [9]: qHTS assay to identify small molecule antagonists of the sonic hedgehog signaling (Shh) pathway (AID 1259369; calls by dose curve; further: nearly all actives have a fitted effect of over 45% in size; further: potency means the concentration at half of the fitted maximal effect). The gist of the method:
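Read-out is luminescence from a firefly luciferase gene controlled by the Gli1 response element, in 3T3Gli1-Luc cells pre-incubated 4hr then exposed to compounds and conditioned medium for 24hr.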

Test [10] is described as follows: qHTS assay to identify small molecule agonists of the androgen receptor (AR) signaling pathway in the presence of an antagonist - cell viability counter screen (AID 1259379). Further: nearly all actives have a fitted effect of over 25% in size. Further: potency means the concentration at half of the fitted maximal effect. The gist of the method:
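Each compound was tested at 15 concentrations on MDA-kb2 cells in the presence of 3.0uM nilutamide. Viability was measured by CellTiter-Fluor fluorescence after a 16 hr incubation at 37C in a CO2-free atmosphere.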

Test [11] is described as follows: qHTS assay to identify small molecule agonists of the estrogen receptor beta (ER-beta) signaling pathway - cell viability counter screen (AID 1259380). Further: nearly all actives have a fitted effect of over 30% in size. In short, it runs like this:
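Compounds dissolved in DMSO were pin-transferred onto ER-beta-UAS-bla HEK293T cells that had settled 6 hr, and exposure ran 16 hr at 37C. Following the reporter read, CellTiter-Glo luminescence after 30 min at room temperature indicated cytotoxicity.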

The target in test [12] is Estrogen receptor (Homo sapiens) (UniProt P03372). The test is described as follows: qHTS assay to identify small molecule agonists of the estrogen receptor alpha (ER-alpha) signaling pathway in the presence of an antagonist (AID 1259383; calls by dose curve; further: top concentration of the series differs between compounds; nearly all actives have a fitted effect of over 15% in size). The gist of the method: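 Luminescent ERE-luciferase reporter, VM7Luc4E2 cells (endogenous ER-alpha); 10.0nM ICI-182,780 final; 15-point compound titration; 22hr at 37C; ONE-Glo, 30min RT.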

A short description of test [13]: qHTS assay to identify small molecule agonists or antagonists of the thyroid stimulating hormone receptor (TSHR) signaling pathway - wild type cell line counter screen (AID 1259384; calls by dose curve). In short, it runs like this:
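Wild-type Hek293 cells, 800/well, 18 h at 37C, then compound with Ro20-1724 for 30 min RT. cAMP by HTRF (cAMP-d2/anti-cAMP cryptate), 1 h RT, fluorescence read. 15 concentrations, triplicates.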

The target in test [14] is Estrogen receptor beta (Homo sapiens) (UniProt Q92731). The experiment in a line: qHTS assay to identify small molecule agonists of the estrogen receptor beta (ER-beta) signaling pathway (AID 1259377; active means well fitted activation curve with a large enough effect in the signal ratio in the repeat runs, not every such curve was filed as active; the % refers to the signal ratio). In short, it runs like this: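 ER-beta-UAS-bla HEK293T (GripTite) cells carrying a UAS-driven beta-lactamase reporter, in medium with 2% charcoal-stripped FBS, were exposed to compounds for 16 hr at 37C; LiveBLAzer B/G FRET substrate was then added and fluorescence read after 2 hours at room temperature.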

Test [15] shares this target. The test is described as follows: qHTS assay to identify small molecule antagonists of the estrogen receptor beta (ER-beta) signaling pathway (AID 1259378; active means well fitted inhibition curve with a large enough effect in the signal ratio in the repeat runs, not every such curve was filed as active; the % refers to the signal ratio; further: potency means the concentration at half of the fitted maximal effect). In short, it runs like this:
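ER-beta-UAS-bla HEK293T cells in 2% charcoal-stripped FBS medium treated with compound plus 1nM final 17-beta-estradiol for 16 hr at 37C. Beta-lactamase reporter read by FRET substrate fluorescence after 2 hours at room temperature.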

The nature of test [16]: qHTS assay to identify small molecule agonists of the sonic hedgehog signaling (Shh) pathway - cell viability counter screen (AID 1259366). Further: nearly all actives have a fitted effect of over 50% in size. Further: potency means the concentration at half of the fitted maximal effect. The gist of the method: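 NIH/3T3-derived 3T3 Gli1-Luc cells (stable Gli1-responsive firefly luciferase reporter) were seeded, rested 4 hr at 37 C/5% CO2, then exposed to compounds in DMSO for 24 hr; viability was read by CellTiter-Fluor fluorescence in the same wells.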

The nature of test [17]: qHTS assay to identify small molecule antagonists of the estrogen receptor beta (ER-beta) signaling pathway - cell viability counter screen (AID 1259382). Further: series mostly up to about 92 µM; nearly all actives have a fitted effect of over 55% in size. The gist of the method:
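CellTiter-Glo ATP luminescence measured after the LiveBLAzer read in the same wells; ER-beta-UAS-bla HEK293T cells, 16 hr compound treatment with 1nM 17-beta-estradiol agonist at 37C, 5% CO2.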

Sequence of Estrogen receptor (Homo sapiens) (P03372 whole entry, looked up): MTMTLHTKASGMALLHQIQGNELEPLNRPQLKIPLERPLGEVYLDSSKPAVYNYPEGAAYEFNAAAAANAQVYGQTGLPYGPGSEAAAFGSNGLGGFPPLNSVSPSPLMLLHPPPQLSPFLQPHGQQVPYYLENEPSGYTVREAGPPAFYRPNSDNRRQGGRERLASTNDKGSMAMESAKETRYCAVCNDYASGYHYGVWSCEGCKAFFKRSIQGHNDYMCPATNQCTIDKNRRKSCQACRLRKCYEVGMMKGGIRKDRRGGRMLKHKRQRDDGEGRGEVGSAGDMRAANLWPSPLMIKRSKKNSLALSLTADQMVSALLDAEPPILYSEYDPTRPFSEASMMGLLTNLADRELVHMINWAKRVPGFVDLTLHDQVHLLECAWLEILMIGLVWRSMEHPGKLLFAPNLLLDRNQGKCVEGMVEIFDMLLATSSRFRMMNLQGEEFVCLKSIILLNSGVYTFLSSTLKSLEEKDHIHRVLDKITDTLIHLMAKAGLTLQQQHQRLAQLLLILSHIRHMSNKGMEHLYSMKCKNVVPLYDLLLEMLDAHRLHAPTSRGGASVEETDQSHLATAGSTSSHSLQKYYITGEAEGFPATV
Sequence of Estrogen receptor beta (Homo sapiens) (Q92731 whole entry, looked up): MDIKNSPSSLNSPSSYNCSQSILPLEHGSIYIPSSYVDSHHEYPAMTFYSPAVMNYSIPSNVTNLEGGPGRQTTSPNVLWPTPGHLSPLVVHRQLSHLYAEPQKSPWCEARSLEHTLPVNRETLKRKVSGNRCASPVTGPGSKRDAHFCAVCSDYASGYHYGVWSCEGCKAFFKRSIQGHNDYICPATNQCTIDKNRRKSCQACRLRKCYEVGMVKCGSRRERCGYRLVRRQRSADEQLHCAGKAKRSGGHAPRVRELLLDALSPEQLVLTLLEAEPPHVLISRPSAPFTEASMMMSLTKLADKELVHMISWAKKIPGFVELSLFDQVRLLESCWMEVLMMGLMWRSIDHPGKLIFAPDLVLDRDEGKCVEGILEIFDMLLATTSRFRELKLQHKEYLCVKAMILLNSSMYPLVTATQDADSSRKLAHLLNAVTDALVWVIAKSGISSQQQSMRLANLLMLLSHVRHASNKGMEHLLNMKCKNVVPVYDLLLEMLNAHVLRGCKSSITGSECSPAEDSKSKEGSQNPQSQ

On to `Nc1ccc(S(=O)(=O)c2ccc(N)cc2)cc1`, for which the Potency entry in test [1], in test [2], in test [3], in [5], in test [7] and in test [9] was “inactive” in each case. Besides, the Potency result in test [10], in [11] and in test [12] was “inactive” throughout. The compound was classed as inactive in test [4], in test [6], in test [8] and in test [13].

Turning to `C[C@]12C=CC(=O)C=C1CC[C@@H]1[C@@H]2[C@@H](O)C[C@@]2(C)[C@H]1CC[C@]2(O)C(=O)CO`, the Potency entry in test [1], in test [2], in test [3], in [5], in test [7] and in test [9] was “inactive” throughout. The Potency entry in test [15], in [10], in test [11] and in test [12] was “inactive” throughout. Moreover, the call in test [4], in [6], in test [8] and in [14] was inactive.

In the case of `COc1ccc2[nH]cc(CCNC(C)=O)c2c1`, the Potency entry in test [1], in test [2], in [3], in test [5], in test [16] and in test [7] was “inactive” throughout. In addition, the Potency result in test [9], in [15], in test [10], in test [11], in test [17] and in [12] was “inactive” in each case. The compound was called inactive in test [4], in test [6], in [8], in test [14] and in test [13].

Regarding `Cn1cc[nH]c1=S`, the Potency result in test [1], in [2], in test [3], in test [5], in test [7] and in [9] was “inactive” each time. For the same compound, the Potency entry in test [10], in test [11] and in test [12] was “inactive” in each case. Besides, the result in [4], in test [6], in test [8], in test [14] and in test [13] was inactive. Also, the Potency in test [15] is 43.2 µM (active) and inactive.

In the case of `O=C1CN(/N=C/c2ccc([N+](=O)[O-])o2)C(=O)N1`, the Potency entry in [2], in test [3], in test [5], in test [17] and in test [12] was “inactive” each time. The call in test [4], in [6], in test [8], in [14] and in test [13] was inactive. The Potency was 48.6 µM (active) in test [16]; 48.4 µM (active) and 38.6 µM (active) in [7]; 48.4 µM (active) and 27.3 µM (active) and inactive in test [9]; 27.2 µM (active) and 61.1 µM (active) and 23.7 µM (active) in test [10].

Consider `O=C(O)CCCCCCCC(=O)O`, for which the Potency result in test [1], in test [2], in test [5], in [7], in test [9] and in [15] was “inactive” throughout. The Potency result in [10] and in test [11] was “inactive” throughout. The compound was classed as inactive in [4], in [6], in test [8], in test [14] and in test [13].

Consider `CCCC(O)C(CC)CO` (stereo unspecified), for which the Potency result in test [1], in [2], in [3], in [5], in test [7] and in test [9] was “inactive” throughout. In addition, the Potency entry in [15], in [10], in [11] and in test [12] was “inactive” each time. Also, the outcome in [4], in test [6], in test [8] and in [14] was inactive.

Turning to `N=C(N)c1ccc(OCCCCCOc2ccc(C(=N)N)cc2)cc1`, the Potency entry in [1], in test [2], in test [7], in [10], in [11] and in test [17] was “inactive” throughout. In addition, the Potency result in test [12] was “inactive”. The Potency in test [3] was 13.6 µM (active) and 18.5 µM (active); in test [5], 8.59 µM (active) and 9.26 µM (active); in test [9], 3.84 µM (active) and 2.33 µM (active) and 18.8 µM (active). The compound was called inactive in [4], in [6], in test [8] and in test [13].

As to `O=C(O)CS`, the Potency entry in test [1], in test [2], in test [3], in test [5], in [7] and in test [10] was “inactive” in each case. For the same compound, the Potency entry in test [11] and in test [12] was “inactive” in each case. Moreover, the outcome in [6] and in [8] was inactive. The Potency entry is “inactive and 30.9 µM (active)” in test [16]; “inactive and 30.9 µM (active)” in test [9].
